From PubChem BioAssay AID1159580 (chemical genetic matrix, 2015)
The whole screen tested about 5,500 compounds, of which about 2,000 (36%) were called active. About 18% were inconclusive and are not listed. Cut-off read from the data, not from the text of the source: active = normalized growth mostly below about 0.91 (no sharp cut-off); inconclusive = no clear call, values can overlap the other calls; inactive = mostly above about 0.92. Some of the results follow.

Assay: chemical genetic growth profiling, strain panel (AID 1159580);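 note: tested at 20 µM; growth read once vehicle control cultures reached saturation at 30 °C; 1 = growth at the plate median or of vehicle wells; lower values mean less growth of the strain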
Conditions: S. cerevisiae deletion strains, growth OD

Measured: normalized growth

CC(=O)O[C@H]1C(=O)[C@@]2(C)C([C@H](OC(=O)c3ccccc3)[C@]3(O)C[C@H](O)C(C)=C1C3(C)C)[C@]1(OC(C)=O)CO[C@@H]1C[C@@H]2O (stereo partly drawn)
inactive: locus YAL021C, strain ccr4, hits give low values 0.974 | locus YAL026C, strain drs2, hits give low values 0.983 | locus YAL030W, strain snc1, hits give low values 1 | locus YBL061C, strain skt5, hits give low values 1.02 | locus YBR009C, strain hhf1, hits give low values 0.986 | locus YBR023C, strain chs3, hits give low values 0.998 | locus YBR171W, strain sec66, hits give low values 1 | locus YBR231C, strain swc5, hits give low values 1 | locus YBR279W, strain paf1, hits give low values 0.999 | locus YCL011C, strain gbp2, hits give low values 1 | locus YCL016C, strain dcc1, hits give low values 1.01 | locus YCL069W, strain vba3, hits give low values 0.98 | locus YCR088W, strain abp1, hits give low values 0.986 | locus YDL005C, strain med2, hits give low values 1 | locus YDL040C, strain nat1, hits give low values 0.999 | locus YDR001C, strain nth1, hits give low values 0.99 | locus YDR069C, strain doa4, hits give low values 1.02 | locus YDR137W, strain rgp1, hits give low values 1.05 | locus YDR159W, strain sac3, hits give low values 1.01 | locus YDR195W, strain ref2 0.946 | locus YDR297W, strain sur2, hits give low values 0.977 | locus YDR334W, strain swr1, hits give low values 0.969 | locus YDR335W, strain msn5, hits give low values 0.993 | locus YDR392W, strain spt3, hits give low values 0.985 | locus YEL003W, strain gim4, hits give low values 0.991 | locus YEL037C, strain rad23, hits give low values 0.983 | locus YEL061C, strain CIN8 (second series), hits give low values 0.981 | locus YER015W, strain faa2, hits give low values 1 | locus YER016W, strain bim1, hits give low values 1.01 | locus YER111C, strain swi4, hits give low values 1 | locus YER155C, strain BEM2 (second series), hits give low values 1.01 | locus YFR010W, strain ubp6, hits give low values 0.985 | locus YGL167C, strain pmr1, hits give low values 1 | locus YGL173C, strain kem1, hits give low values 0.998 | locus YGL227W, strain vid30, hits give low values 0.992 | locus YGL240W, strain doc1, hits give low values 1 | locus YGL253W, strain hxk2, hits give low values 0.99 | locus YHR013C, strain ard1, hits give low values 1 | locus YHR027C, strain rpn1, hits give low values 1 | locus YHR030C, strain SLT2, hits give low values 0.988 | locus YHR079C, strain IRE1, hits give low values 0.995 | locus YHR142W, strain chs7, hits give low values 0.984 | locus YJL092W, strain hpr5, hits give low values 0.998 | locus YJL095W, strain BCK1 (second series), hits give low values 0.995 | locus YJL095W, strain BCK1, hits give low values 0.995 | locus YJL115W, strain asf1, hits give low values 0.973 | locus YJL129C, strain trk1, hits give low values 0.982 | locus YJL154C, strain vps35, hits give low values 0.98 | locus YJL164C, strain tpk1, hits give low values 1 | locus YJL166W, strain qcr8, hits give low values 1 | locus YJR066W, strain TOR1, hits give low values 0.94 | locus YKL160W, strain elf1, hits give low values 1.01 | locus YKR026C, strain gcn3, hits give low values 0.985 | locus YKR091W, strain srl3, hits give low values 1.01 | locus YLL001W, strain dnm1, hits give low values 1 | locus YLL026W, hits give low values 0.999 | locus YLL041C, strain sdh2, hits give low values 0.985 | locus YLR027C, strain aat2, hits give low values 0.988 | locus YLR113W, strain HOG1, hits give low values 1.01 | locus YLR221C, strain rsa3, hits give low values 0.994 | locus YLR258W, strain gsy2, hits give low values 0.999 | locus YLR262C, strain YPT6 (second series), hits give low values 1 | locus YLR320W, strain mms22, hits give low values 1.01 | locus YLR342W, strain FKS1, hits give low values 1.01 | locus YLR357W, strain rsc2, hits give low values 0.968 | locus YLR370C, strain arc18, hits give low values 0.984 | locus YLR384C, strain iki3, hits give low values 0.981 | locus YML120C, strain ndi1, hits give low values 1.01 | locus YMR058W, strain fet3, hits give low values 0.99 | locus YMR125W, strain sto1, hits give low values 0.993 | locus YMR129W, hits give low values 0.988 | locus YMR205C, strain PFK2, hits give low values 0.989 | locus YMR231W, strain pep5, hits give low values 1 | locus YNL071W, strain lat1, hits give low values 0.979 | locus YNL183C, strain NPR1, hits give low values 0.953 | locus YNL209W, strain ssb2, hits give low values 0.987 | locus YNL248C, strain rpa49, hits give low values 0.974 | locus YNL322C, strain KRE1 (second series), hits give low values 1.01 | locus YNR049C, strain mso1, hits give low values 1.01 | locus YOR001W, strain rrp6, hits give low values 0.982 | locus YOR070C, strain gyp1, hits give low values 0.987 | locus YOR080W, strain dia2, hits give low values 0.993 | locus YOR083W, strain WHI5, hits give low values 1.01 | locus YOR106W, strain vam3, hits give low values 1.01 | locus YOR231W, strain MKK1, hits give low values 0.973 | locus YOR265W, strain rbl2, hits give low values 0.969 | locus YOR270C, strain vph1, hits give low values 0.888 | locus YOR290C, strain snf2, hits give low values 1.02 | locus YPL051W, strain arl3, hits give low values 1.01 | locus YPL078C, strain atp4, hits give low values 0.996 | locus YPL106C, strain sse1, hits give low values 0.987 | locus YPL240C, strain hsp82, hits give low values 0.995 | locus YPL256C, strain CLN2, hits give low values 0.966
